In PubChem BioAssay AID1626 (SRMLSC, 2009):
The campaign covered roughly 220,000 compounds. About 2,000 (0.91%) were called active. Roughly 2% stayed inconclusive and do not appear here. Cut-off read from the data, not from the text of the source: inconclusive = inhibition above about 80% without an active follow-up result; inactive = below that; test concentration not stated here. The list is a sample of the results. Potency and affinity values are given separately.

Test: M. tuberculosis H37Rv growth inhibitors, H37Rv strain (AID 1626);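 note: bacteria incubated seven days before Alamar blue readout; 0% = bacteria only wells and 100% = bacteria with antibiotic wells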
Conditions: hits give high values, concentration not given here
In the case of O=C(C(=O)N1CCc2ccccc2C1)c1cn(CC(=O)N2CCOCC2)c2ccccc12, the inhibition is reported as -0.84% (inactive).
With CCOC(=O)/C=C(\C)N1N=C(c2ccccc2)CC1c1ccccc1 (centres undefined) the inhibition was 33.1% (inactive).
With C=CCOc1ccccc1CNCCc1ccc(S(N)(=O)=O)cc1 the inhibition was 0.31% (inactive).
With CCOC(=O)c1cccc(NC(=S)NCc2ccc(C)cc2)c1 the inhibition was 2.33% (inactive).
In the case of COCCNC(=O)c1cccc(C)c1[N+](=O)[O-], the inhibition is reported as 3.44% (inactive).
With CC1CC1C(=O)OCC(=O)Nc1cccc(S(=O)(=O)NC2=NCCCCC2)c1 (centres undefined) the inhibition was -7.4% (inactive).
In the case of COc1ccc(CCNC(=O)C2CC3Cn4c(nc5ccccc54)C3N2Cc2ccccc2)cc1 (centres undefined), the inhibition is reported as -0.23% (inactive).
In the case of Cc1ccc(S(=O)(=O)CCC(=O)OCC(=O)N2CC(=O)Nc3ccccc32)cc1, the inhibition is reported as -1.54% (inactive).
In the case of COc1ccc(-n2c(SCC(=O)Nc3cc(C(=O)O)ccc3C)nc3ccccc3c2=O)cc1Cl, the inhibition is reported as -8.45% (inactive).
With CN1/C(=C\C(=O)c2cncc(Br)c2)C(C)(C)c2ccccc21 the inhibition was 25.1% (inactive).
For CN1/C(=C\C(=O)c2cccnc2)C(C)(C)c2ccccc21, the inhibition was -3.35% (inactive).
For Cc1ccc2cc3cc(C(=O)N4CCC5(CC4)OCCO5)oc3nc2c1, the inhibition was -1.4% (inactive).
With COc1ccc2nc3oc(C(=O)N4CCC5(CC4)OCCO5)cc3cc2c1 the inhibition was 5.85% (inactive).
For CCN(C(=O)CSc1cc(C)c2cccc(C)c2n1)C1CCS(=O)(=O)C1 (centres undefined), the inhibition was 1.8% (inactive).
For O=C(CCC1CCCN(C(=O)CC2=CCCCC2)C1)N1CCN(c2ccccn2)CC1 (centres undefined), the inhibition was 8.51% (inactive).
For CCSc1nnc([C@H](Cc2ccccc2)NC(=O)OC(C)(C)C)o1, the inhibition was 14.6% (inactive).
For NS(=O)(=O)c1ccc(CCNC(=O)NC23CC4CC(CC(C4)C2)C3)cc1, the inhibition was 3.03% (inactive).
For O=C(NCCC1=CCCCC1)NC1CCCCC1, the inhibition was -1.65% (inactive).
In the case of O=C(NCCCO)NC12CC3CC(CC(C3)C1)C2, the inhibition is reported as 1.78% (inactive).
With COc1ccc(CCNC(=O)NC23CC4CC(CC(C4)C2)C3)cc1OC the inhibition was -2.6% (inactive).
In the case of CCOC(=O)c1cc(-c2ccccc2)nn1-c1ccccn1, the inhibition is reported as -4.13% (inactive).
In the case of C#CCOCCOCCOCCNc1nc(N2CCOCC2)nc(N2CCN(C(=O)Cn3cc(CCCN=C(N)N)nn3)CC2)n1, the inhibition is reported as -13.8% (inactive).
With CCN(CC)C(=O)c1cc2c(=O)c3cc(F)ccc3oc2nc1C the inhibition was 1.36% (inactive).
In the case of Cc1ccc(Nc2nc3ccccc3n3nnnc23)cc1, the inhibition is reported as -0.03% (inactive).
For CCCCC(=O)c1ccc(O)cc1O, the inhibition was 77% (inactive).
With CCC(=O)c1ccc(O)cc1 the inhibition was 14.2% (inactive).
For CCCCCCCC(=O)N/N=C(\C)c1ccc(O)cc1O, the inhibition was 11.6% (inactive).
For O=C(CCO)c1ccc(O)cc1, the inhibition was 12.1% (inactive).
With O=C(NCc1ccc(Cl)cc1)c1noc2c1CCCCC2 the inhibition was 4.19% (inactive).
With COc1ccc(NC2=CC(=O)CC(c3ccccc3)C2)cc1 (centres undefined) the inhibition was -3.06% (inactive).
In the case of O=C(O)CC(CC(=O)Nc1ccc(F)c(Cl)c1)c1ccc(Cl)cc1Cl (centres undefined), the inhibition is reported as -8.97% (inactive).
In the case of NNC(=O)C(Cc1ccccc1)NC(=O)OCc1ccccc1 (centres undefined), the inhibition is reported as 3.92% (inactive).
For Clc1ccc(C2=NCCN2)cc1, the inhibition was 4.97% (inactive).
In the case of O=C(Nc1ccc(Cl)c(Cl)c1)c1ccc(Cl)c(Cl)c1, the inhibition is reported as 2.4% (inactive).
For CCCN1C(=O)c2cc(C(=O)NCc3cccs3)ccc2C1O (centres undefined), the inhibition was -13.3% (inactive).
For O=C(Nc1ccc(F)c(Cl)c1)C1CC(=O)n2c(nc3ccccc32)N1 (centres undefined), the inhibition was -5.64% (inactive).
With Cc1ccc(/C=N/N2CCN(c3ccccc3)CC2)cc1 the inhibition was -2.14% (inactive).
For O=c1cc(-c2cccs2)oc2ccc(Cl)cc12, the inhibition was -2.31% (inactive).
In the case of O=c1c(O)c(-c2cccs2)oc2ccccc12, the inhibition is reported as -4% (inactive).
For Cc1cc(C(=O)NNS(=O)(=O)c2cccc(Cl)c2)nn1C(C)(C)C, the inhibition was 2.6% (inactive).
For CC(C)(C)NC(=O)Cn1c(Cl)nc2ccccc21, the inhibition was -2.82% (inactive).
With COc1ccc(OCc2csc(N)n2)cc1 the inhibition was -2.49% (inactive).
With Nc1nc(-c2ccc3ccccc3c2)cs1 the inhibition was 67.7% (inactive).
In the case of COc1ccc(-c2csc(N)n2)cc1, the inhibition is reported as 84.2% (inactive).
With Fc1cccc(-c2csc(-c3ccno3)n2)c1 the inhibition was 0.3% (inactive).
In the case of Nc1nc(-c2ccc(-c3ccccc3)cc2)cs1, the inhibition is reported as -0.75% (inactive).
In the case of Nc1nc(-c2ccccc2)cs1, the inhibition is reported as 56.7% (inactive).
For CC(=O)Nc1cccc(-c2csc(N)n2)c1, the inhibition was 1.85% (inactive).
With Cc1ccc(OCc2csc(N)n2)cc1 the inhibition was 2.65% (inactive).
With CCCCOc1ccc(NC(=O)C(=O)NCCC2=CCCCC2)cc1 the inhibition was -6% (inactive).
With Cc1ccc(NC2=NC3(CCCC3)N=C(N)N2)c(C)c1 the inhibition was -0.52% (inactive).
With CCC1CCCCN1C(=O)CSc1nnc(CNC(=O)COc2ccc(Cl)cc2)o1 (centres undefined) the inhibition was 0.62% (inactive).
For CC(=O)Nc1ccc(C(=O)NCC(=O)OCc2ccccc2F)cc1, the inhibition was 8.24% (inactive).
For C=CCNC(=O)c1sc(-c2ccccc2)nc1C, the inhibition was -4.4% (inactive).
In the case of COCCn1c(SCC(=O)N2CCN(c3ccccc3)CC2)nc2c(c1=O)SC(C)C2 (centres undefined), the inhibition is reported as -6.25% (inactive).
In the case of O=C(COC(=O)c1cccs1)NCC1CCCO1 (centres undefined), the inhibition is reported as -10.3% (inactive).
In the case of COC(=O)Nc1ccc(S(=O)(=O)NCc2ccccn2)cc1, the inhibition is reported as 4.77% (inactive).
With Cc1ccc2c(c1)C1CN(C)CCC1N2C(=O)c1cccc(S(=O)(=O)N(C)C)c1 (centres undefined) the inhibition was 1.67% (inactive).
For COCCOc1ccc(C(F)(F)F)cc1Nc1nc2ccccc2o1, the inhibition was 11.7% (inactive).
With COc1cc(/C=N/OCC(=O)Nc2cc(C)on2)ccc1OCc1ccccc1 the inhibition was 6.49% (inactive).
For O=[N+]([O-])c1ccc(N2CCCCC2)s1, the inhibition was 48.3% (inactive).
With CC1CCCN(c2c([N+](=O)[O-])cc(C(=O)O)cc2[N+](=O)[O-])C1 (centres undefined) the inhibition was -5.57% (inactive).
In the case of O=C(Cc1c[nH]c2ccccc12)NCc1ccc2c(c1)OCO2, the inhibition is reported as 8.71% (inactive).
With CCOc1c(OC)ccc2c3c(c(=O)oc12)CCCC3 the inhibition was 12.9% (inactive).
For CCCOc1ccc2c3c(c(=O)oc2c1OCCC)CCCC3, the inhibition was 30.6% (inactive).
For Cc1cc(CNC(=S)Nc2ccc(Br)cc2Cl)nn1C, the inhibition was 9.6% (inactive).
For CCOc1ccc(-n2c(O)c(C=Nc3ccc(N4CCOCC4)cc3)c(=O)[nH]c2=O)cc1, the inhibition was -4.71% (inactive).
In the case of CCOc1ccc(N=Cc2c(O)n(Cc3ccccc3)c(=S)[nH]c2=O)cc1, the inhibition is reported as 72.9% (inactive).
With CCN(CC)c1ccc(N=Cc2c(O)n(-c3ccc(OC)cc3)c(=O)[nH]c2=O)cc1 the inhibition was -3.8% (inactive).
With Cc1ccc(N=Cc2c(O)n(-c3ccc(C)cc3)c(=O)[nH]c2=O)cc1 the inhibition was -7.29% (inactive).
With COc1cc(CN=Cc2c(O)n(C(C)(C)C)c(=O)[nH]c2=O)cc(OC)c1 the inhibition was -1.21% (inactive).
With COc1ccc(N=Cc2c(O)n(-c3cccc(C)n3)c(=O)c3ccccc23)cc1 the inhibition was 16.8% (inactive).
With Cc1cccc(-n2c(O)c(C=Nc3ccc(O)cc3)c3ccccc3c2=O)n1 the inhibition was -0.55% (inactive).
For CCOc1ccccc1-n1c(O)c(C=Nc2ccc(N(CC)CC)cc2)c(=O)[nH]c1=O, the inhibition was -4.16% (inactive).
With O=C(O)c1ccc(CSc2nc3ccc(N4C(=O)C5C6C=CC(C6)C5C4=O)cc3s2)cc1 (centres undefined) the inhibition was -3.36% (inactive).
In the case of CN=C1SC(CC(=O)Nc2ccccc2F)C(=O)N1C (centres undefined), the inhibition is reported as -3.74% (inactive).
With COc1cccc(NC(=S)NNC(=O)c2ccccc2OC(F)F)c1 the inhibition was -13.3% (inactive).
With COc1ccc(C)cc1N(C(=O)CNC(=O)c1ccco1)C(C(=O)NC1CCCC1)c1cccnc1 (centres undefined) the inhibition was -8.51% (inactive).
For COc1cccc(-c2nn(-c3ccccc3)cc2CN(C)Cc2ccon2)c1, the inhibition was -3.56% (inactive).
For CN(C)S(=O)(=O)c1ccc2oc(SCC(N)=O)nc2c1, the inhibition was -16.7% (inactive).
For CC1=NN(C(=O)COc2ccccc2)C(O)(c2cccnc2)C1 (centres undefined), the inhibition was -1.6% (inactive).
With COc1ccc(CCN(C)CC(O)c2ccccc2)cc1OC (centres undefined) the inhibition was 1.49% (inactive).
With CCOc1ccc(-n2c(O)c(C=Nc3ccc(NC(C)=O)cc3)c(=O)[nH]c2=O)cc1 the inhibition was 4.04% (inactive).
With CCOc1ccc(-n2c(O)c(C=Nc3ccc(N(CC)CC)cc3)c(=O)[nH]c2=O)cc1 the inhibition was -0.69% (inactive).
In the case of CC1CCCN(c2nc3c(c(=O)[nH]c(=O)n3C)n2CCSc2ncccn2)C1 (centres undefined), the inhibition is reported as 2.85% (inactive).
With COC(=O)C1C2c3ccccc3OC1(C)N=c1s/c(=C/c3cnn(C)c3)c(=O)n12 (centres undefined) the inhibition was 58.3% (inactive).
With COC(=O)C1C2c3ccccc3OC1(C)N=c1s/c(=C/c3cn(C)nc3C)c(=O)n12 (centres undefined) the inhibition was -3.65% (inactive).
In the case of Cc1c(C)[n+](=O)c2c(n1[O-])C(Br)CCC2Br (centres undefined), the inhibition is reported as 0.09% (inactive).
For COC(=O)c1cccc(NC(N)=S)c1, the inhibition was 2.04% (inactive).
With NC(=O)Oc1cccc(OC(N)=O)c1 the inhibition was -7.05% (inactive).
With C#CCOc1ccc(Br)cc1/C=N/O the inhibition was 7.55% (inactive).
With O=C(NCc1cccs1)c1cc(-c2ccncc2)nc2ccc(Br)cc12 the inhibition was 71.8% (inactive).
With Cc1cc(N)n2ncc(-c3cccc(Br)c3)c2n1 the inhibition was 22.8% (inactive).
In the case of O=C(O)CSC1c2ccccc2C(=O)N1c1ccccc1 (centres undefined), the inhibition is reported as -1.63% (inactive).
In the case of CC(C)CNC(=O)Cn1c(=O)c2c(ncn2CC(C)C)n(Cc2ccccc2)c1=O, the inhibition is reported as 7.42% (inactive).
With Cc1ccc(NC(=S)NNC(=O)c2ccco2)cc1 the inhibition was 7.01% (inactive).
For O=C(Nc1ncc(Cc2cccc([N+](=O)[O-])c2)s1)c1ccco1, the inhibition was 1.37% (inactive).
In the case of O=C(Nc1ncc(Cc2ccccc2Cl)s1)c1ccc(-c2cccc([N+](=O)[O-])c2)o1, the inhibition is reported as -0.67% (inactive).
For COC(=O)c1ccc(OCC(O)CN2C(=O)NC(C)(C)C2=O)cc1 (centres undefined), the inhibition was -2.31% (inactive).
